# Results reported in article PMC11006913.
# Changes are numbered by the printed parent chain.
# Assays:
# Assay in all cases: PBM; 200 nM protein, PBS
# Conditions in all cases: dsDNA, one strand shown
# [1] = molecular target: T1, VENTX (Homo sapiens, UniProt O95231 78-163, R121Q)
# T1 sequence: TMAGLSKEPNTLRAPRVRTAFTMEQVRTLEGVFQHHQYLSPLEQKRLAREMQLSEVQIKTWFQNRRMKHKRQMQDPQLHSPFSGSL
# [2] = molecular target: T2, VENTX (Homo sapiens, UniProt O95231 78-163)
# T2 sequence: T1 sequence with Q44R
# [3] = molecular target: ALX4 (Homo sapiens, UniProt Q9H161 200-286)
# [4] = molecular target: T3, PAX4 (Homo sapiens, UniProt O43316 9-242, R200K)
# T3 sequence: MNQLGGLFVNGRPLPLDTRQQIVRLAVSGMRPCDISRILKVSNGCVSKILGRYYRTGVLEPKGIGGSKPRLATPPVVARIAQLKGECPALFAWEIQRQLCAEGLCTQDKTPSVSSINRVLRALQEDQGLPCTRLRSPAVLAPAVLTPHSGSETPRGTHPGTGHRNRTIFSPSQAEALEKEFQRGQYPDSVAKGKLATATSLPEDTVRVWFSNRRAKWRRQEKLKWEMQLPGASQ
# [5] = molecular target: T4, VENTX (Homo sapiens, UniProt O95231 78-163, Y115F)
# T4 sequence: T1 sequence with Y38F, Q44R
# [6] = molecular target: T5, PAX4 (Homo sapiens, UniProt O43316 9-242)
# T5 sequence: T3 sequence with K192R
# [7] = molecular target: ALX4 (Homo sapiens, UniProt Q9H161 200-286, Q225E)
# [8] = molecular target: MSX2 (Homo sapiens, UniProt P35548 130-214, R199I)
# [9] = molecular target: T6, PAX4 (Homo sapiens, UniProt O43316 9-242, R200Q)
# T6 sequence: T3 sequence with K192Q
# [10] = molecular target: T7, PAX4 (Homo sapiens, UniProt O43316 9-242, F177V)
# T7 sequence: T3 sequence with F169V, K192R
# [11] = molecular target: MSX2 (Homo sapiens, UniProt P35548 130-214)
# [12] = molecular target: T8, PAX4 (Homo sapiens, UniProt O43316 9-242, F177Y)
# T8 sequence: T3 sequence with F169Y, K192R
# [13] = molecular target: MSX2 (Homo sapiens, UniProt P35548 130-214, F161Y)
# [14] = molecular target: T9, PAX4 (Homo sapiens, UniProt O43316 9-242, R227W)
# T9 sequence: T3 sequence with K192R, R219W
# [15] = molecular target: HOXA7 (Homo sapiens, UniProt P31268 116-202)
# [16] = molecular target: VAX1 (Homo sapiens, UniProt Q5SQQ9 86-172)
# [17] = molecular target: VAX1 (Homo sapiens, UniProt Q5SQQ9 86-172, T142I)
# [18] = molecular target: HOXA7 (Homo sapiens, UniProt P31268 116-202, W177C)
# [19] = molecular target: VAX1 (Homo sapiens, UniProt Q5SQQ9 86-172, K157R)
# [20] = molecular target: HOXA2 (Homo sapiens, UniProt O43364 129-215, R185T)
# [21] = molecular target: HOXA2 (Homo sapiens, UniProt O43364 129-215, R185K)
# [22] = molecular target: HOXA2 (Homo sapiens, UniProt O43364 129-215, Y150S)
# [23] = molecular target: HOXA2 (Homo sapiens, UniProt O43364 129-215)
# [24] = molecular target: ALX3 (Homo sapiens, UniProt O95076 139-225, N203Q)
# [25] = molecular target: ALX3 (Homo sapiens, UniProt O95076 139-225)
# [26] = molecular target: ALX3 (Homo sapiens, UniProt O95076 139-225, L168Q)
# [27] = molecular target: ALX3 (Homo sapiens, UniProt O95076 139-225, L168V)
# [28] = molecular target: ALX3 (Homo sapiens, UniProt O95076 139-225, N203S)
# [29] = molecular target: HOXB6 (Homo sapiens, UniProt P17509 132-218, K202E)
# [30] = molecular target: HOXB6 (Homo sapiens, UniProt P17509 132-218)
# HOXB6 (Homo sapiens, UniProt P17509 132-218), sequence (P17509 132-218): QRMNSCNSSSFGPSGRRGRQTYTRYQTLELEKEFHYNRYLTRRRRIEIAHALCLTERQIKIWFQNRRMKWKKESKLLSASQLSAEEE
# HOXA2 (Homo sapiens, UniProt O43364 129-215, R185K), sequence (O43364 129-215 R185K): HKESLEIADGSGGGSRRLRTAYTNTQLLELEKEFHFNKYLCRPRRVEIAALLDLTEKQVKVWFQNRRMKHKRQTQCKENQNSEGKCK
# HOXA7 (Homo sapiens, UniProt P31268 116-202, W177C), sequence (P31268 116-202 W177C): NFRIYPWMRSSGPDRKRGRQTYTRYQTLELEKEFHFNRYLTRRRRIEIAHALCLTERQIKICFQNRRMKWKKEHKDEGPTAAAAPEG
# ALX4 (Homo sapiens, UniProt Q9H161 200-286, Q225E), sequence (Q9H161 200-286 Q225E): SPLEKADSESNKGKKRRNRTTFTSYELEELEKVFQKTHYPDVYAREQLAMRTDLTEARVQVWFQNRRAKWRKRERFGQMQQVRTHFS
# ALX4 (Homo sapiens, UniProt Q9H161 200-286), sequence (Q9H161 200-286): as the sequence (Q9H161 200-286 Q225E) above, with E26Q counted along it
# MSX2 (Homo sapiens, UniProt P35548 130-214, R199I), sequence (P35548 130-214 R199I): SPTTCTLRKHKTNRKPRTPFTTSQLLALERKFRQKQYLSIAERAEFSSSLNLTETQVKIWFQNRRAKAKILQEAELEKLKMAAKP
# HOXA7 (Homo sapiens, UniProt P31268 116-202), sequence (P31268 116-202): as the sequence (P31268 116-202 W177C) above, with C62W counted along it
# VAX1 (Homo sapiens, UniProt Q5SQQ9 86-172, K157R), sequence (Q5SQQ9 86-172 K157R): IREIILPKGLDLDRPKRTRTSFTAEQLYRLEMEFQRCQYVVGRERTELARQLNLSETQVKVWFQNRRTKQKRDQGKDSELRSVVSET
# VAX1 (Homo sapiens, UniProt Q5SQQ9 86-172, T142I), sequence (Q5SQQ9 86-172 T142I): as the sequence (Q5SQQ9 86-172 K157R) above, with T57I, R72K counted along it
# MSX2 (Homo sapiens, UniProt P35548 130-214, F161Y), sequence (P35548 130-214 F161Y): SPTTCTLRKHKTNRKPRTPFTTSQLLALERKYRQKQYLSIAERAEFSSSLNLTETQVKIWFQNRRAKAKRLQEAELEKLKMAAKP
# HOXA2 (Homo sapiens, UniProt O43364 129-215, Y150S), sequence (O43364 129-215 Y150S): as the sequence (O43364 129-215 R185K) above, with Y22S, K57R counted along it
# HOXA2 (Homo sapiens, UniProt O43364 129-215, R185T), sequence (O43364 129-215 R185T): as the sequence (O43364 129-215 R185K) above, with K57T counted along it
# VAX1 (Homo sapiens, UniProt Q5SQQ9 86-172), sequence (Q5SQQ9 86-172): as the sequence (Q5SQQ9 86-172 K157R) above, with R72K counted along it
# MSX2 (Homo sapiens, UniProt P35548 130-214), sequence (P35548 130-214): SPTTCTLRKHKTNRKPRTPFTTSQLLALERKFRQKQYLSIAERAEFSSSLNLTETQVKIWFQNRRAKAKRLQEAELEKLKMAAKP
# HOXB6 (Homo sapiens, UniProt P17509 132-218, K202E), sequence (P17509 132-218 K202E): as the sequence (P17509 132-218) above, with K71E counted along it
# HOXA2 (Homo sapiens, UniProt O43364 129-215), sequence (O43364 129-215): as the sequence (O43364 129-215 R185K) above, with K57R counted along it
# ALX3 (Homo sapiens, UniProt O95076 139-225, L168Q), sequence (O95076 139-225 L168Q): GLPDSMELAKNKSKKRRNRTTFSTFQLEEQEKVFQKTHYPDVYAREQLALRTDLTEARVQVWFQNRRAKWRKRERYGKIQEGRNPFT
# ALX3 (Homo sapiens, UniProt O95076 139-225, N203Q), sequence (O95076 139-225 N203Q): as the sequence (O95076 139-225 L168Q) above, with Q30L, N65Q counted along it
# ALX3 (Homo sapiens, UniProt O95076 139-225, N203S), sequence (O95076 139-225 N203S): as the sequence (O95076 139-225 L168Q) above, with Q30L, N65S counted along it
# ALX3 (Homo sapiens, UniProt O95076 139-225), sequence (O95076 139-225): as the sequence (O95076 139-225 L168Q) above, with Q30L counted along it
# ALX3 (Homo sapiens, UniProt O95076 139-225, L168V), sequence (O95076 139-225 L168V): as the sequence (O95076 139-225 L168Q) above, with Q30V counted along it
sequence,measurement,setting,value
GAAGCCGC,binding signal,[1],"8.12 upbm affinity estimate (log intensity, higher = more binding, comparable within an allelic series)"
same,binding signal,[2],"8.07 upbm affinity estimate (log intensity, higher = more binding, comparable within an allelic series)"
same,binding signal,[3],"8.19 upbm affinity estimate (log intensity, higher = more binding, comparable within an allelic series)"
same,binding signal,[4],"9.31 upbm affinity estimate (log intensity, higher = more binding, comparable within an allelic series)"
same,binding signal,[5],"8.31 upbm affinity estimate (log intensity, higher = more binding, comparable within an allelic series)"
same,binding signal,[6],"9.25 upbm affinity estimate (log intensity, higher = more binding, comparable within an allelic series)"
same,binding signal,[7],"8.07 upbm affinity estimate (log intensity, higher = more binding, comparable within an allelic series)"
same,binding signal,[8],"9.54 upbm affinity estimate (log intensity, higher = more binding, comparable within an allelic series)"
same,binding signal,[9],"9.31 upbm affinity estimate (log intensity, higher = more binding, comparable within an allelic series)"
same,binding signal,[10],"9.32 upbm affinity estimate (log intensity, higher = more binding, comparable within an allelic series)"
same,binding signal,[11],"9.58 upbm affinity estimate (log intensity, higher = more binding, comparable within an allelic series)"
same,binding signal,[12],"9.18 upbm affinity estimate (log intensity, higher = more binding, comparable within an allelic series)"
same,binding signal,[13],"9.63 upbm affinity estimate (log intensity, higher = more binding, comparable within an allelic series)"
same,binding signal,[14],"9.34 upbm affinity estimate (log intensity, higher = more binding, comparable within an allelic series)"
CGTCGACG,binding signal,[1],"7.98 upbm affinity estimate (log intensity, higher = more binding, comparable within an allelic series)"
same,binding signal,[2],"7.91 upbm affinity estimate (log intensity, higher = more binding, comparable within an allelic series)"
same,binding signal,[3],"7.89 upbm affinity estimate (log intensity, higher = more binding, comparable within an allelic series)"
same,binding signal,[5],"8.1 upbm affinity estimate (log intensity, higher = more binding, comparable within an allelic series)"
same,binding signal,[7],"7.93 upbm affinity estimate (log intensity, higher = more binding, comparable within an allelic series)"
CCGAGCCC,binding signal,[1],"8.05 upbm affinity estimate (log intensity, higher = more binding, comparable within an allelic series)"
same,binding signal,[2],"8.08 upbm affinity estimate (log intensity, higher = more binding, comparable within an allelic series)"
same,binding signal,[5],"8.04 upbm affinity estimate (log intensity, higher = more binding, comparable within an allelic series)"
GTATTAAA,binding signal,[1],"9.94 upbm affinity estimate (log intensity, higher = more binding, comparable within an allelic series)"
same,binding signal,[2],"10.3 upbm affinity estimate (log intensity, higher = more binding, comparable within an allelic series)"
CAGGGCCC,binding signal,[1],"8.07 upbm affinity estimate (log intensity, higher = more binding, comparable within an allelic series)"
same,binding signal,[2],"8.08 upbm affinity estimate (log intensity, higher = more binding, comparable within an allelic series)"
same,binding signal,[15],"8.32 upbm affinity estimate (log intensity, higher = more binding, comparable within an allelic series)"
same,binding signal,[5],"7.87 upbm affinity estimate (log intensity, higher = more binding, comparable within an allelic series)"
same,binding signal,[16],"7.03 upbm affinity estimate (log intensity, higher = more binding, comparable within an allelic series)"
same,binding signal,[17],"7.1 upbm affinity estimate (log intensity, higher = more binding, comparable within an allelic series)"
same,binding signal,[18],"8.37 upbm affinity estimate (log intensity, higher = more binding, comparable within an allelic series)"
same,binding signal,[19],"6.99 upbm affinity estimate (log intensity, higher = more binding, comparable within an allelic series)"
ACCAATCA,binding signal,[1],"9.98 upbm affinity estimate (log intensity, higher = more binding, comparable within an allelic series)"
same,binding signal,[2],"10.7 upbm affinity estimate (log intensity, higher = more binding, comparable within an allelic series)"
same,binding signal,[4],"10.5 upbm affinity estimate (log intensity, higher = more binding, comparable within an allelic series)"
same,binding signal,[6],"10.6 upbm affinity estimate (log intensity, higher = more binding, comparable within an allelic series)"
same,binding signal,[8],"10.9 upbm affinity estimate (log intensity, higher = more binding, comparable within an allelic series)"
same,binding signal,[9],"10.7 upbm affinity estimate (log intensity, higher = more binding, comparable within an allelic series)"
same,binding signal,[10],"9.96 upbm affinity estimate (log intensity, higher = more binding, comparable within an allelic series)"
same,binding signal,[12],"10.1 upbm affinity estimate (log intensity, higher = more binding, comparable within an allelic series)"
same,binding signal,[14],"10 upbm affinity estimate (log intensity, higher = more binding, comparable within an allelic series)"
CCGAGGGC,binding signal,[1],"7.98 upbm affinity estimate (log intensity, higher = more binding, comparable within an allelic series)"
same,binding signal,[2],"8.24 upbm affinity estimate (log intensity, higher = more binding, comparable within an allelic series)"
same,binding signal,[3],"8.14 upbm affinity estimate (log intensity, higher = more binding, comparable within an allelic series)"
same,binding signal,[5],"8.11 upbm affinity estimate (log intensity, higher = more binding, comparable within an allelic series)"
same,binding signal,[7],"8.07 upbm affinity estimate (log intensity, higher = more binding, comparable within an allelic series)"
same,binding signal,[20],"7.12 upbm affinity estimate (log intensity, higher = more binding, comparable within an allelic series)"
same,binding signal,[8],"9.49 upbm affinity estimate (log intensity, higher = more binding, comparable within an allelic series)"
same,binding signal,[21],"10.3 upbm affinity estimate (log intensity, higher = more binding, comparable within an allelic series)"
same,binding signal,[11],"9.42 upbm affinity estimate (log intensity, higher = more binding, comparable within an allelic series)"
same,binding signal,[13],"9.43 upbm affinity estimate (log intensity, higher = more binding, comparable within an allelic series)"
same,binding signal,[22],"10.3 upbm affinity estimate (log intensity, higher = more binding, comparable within an allelic series)"
same,binding signal,[23],"7.2 upbm affinity estimate (log intensity, higher = more binding, comparable within an allelic series)"
AAATCTAC,binding signal,[1],"9.32 upbm affinity estimate (log intensity, higher = more binding, comparable within an allelic series)"
same,binding signal,[2],"9.65 upbm affinity estimate (log intensity, higher = more binding, comparable within an allelic series)"
CCCAGAGG,binding signal,[1],"7.95 upbm affinity estimate (log intensity, higher = more binding, comparable within an allelic series)"
same,binding signal,[2],"7.77 upbm affinity estimate (log intensity, higher = more binding, comparable within an allelic series)"
same,binding signal,[3],"8.01 upbm affinity estimate (log intensity, higher = more binding, comparable within an allelic series)"
same,binding signal,[5],"7.81 upbm affinity estimate (log intensity, higher = more binding, comparable within an allelic series)"
same,binding signal,[7],"8 upbm affinity estimate (log intensity, higher = more binding, comparable within an allelic series)"
same,binding signal,[20],"7.09 upbm affinity estimate (log intensity, higher = more binding, comparable within an allelic series)"
same,binding signal,[24],"7.67 upbm affinity estimate (log intensity, higher = more binding, comparable within an allelic series)"
same,binding signal,[21],"10.2 upbm affinity estimate (log intensity, higher = more binding, comparable within an allelic series)"
same,binding signal,[25],"7.71 upbm affinity estimate (log intensity, higher = more binding, comparable within an allelic series)"
same,binding signal,[26],"7.65 upbm affinity estimate (log intensity, higher = more binding, comparable within an allelic series)"
same,binding signal,[27],"7.63 upbm affinity estimate (log intensity, higher = more binding, comparable within an allelic series)"
same,binding signal,[22],"10.3 upbm affinity estimate (log intensity, higher = more binding, comparable within an allelic series)"
same,binding signal,[28],"7.62 upbm affinity estimate (log intensity, higher = more binding, comparable within an allelic series)"
same,binding signal,[23],"7.15 upbm affinity estimate (log intensity, higher = more binding, comparable within an allelic series)"
CTGGCAGC,binding signal,[1],"8.09 upbm affinity estimate (log intensity, higher = more binding, comparable within an allelic series)"
same,binding signal,[2],"8.14 upbm affinity estimate (log intensity, higher = more binding, comparable within an allelic series)"
same,binding signal,[5],"8.07 upbm affinity estimate (log intensity, higher = more binding, comparable within an allelic series)"
CTAATCGA,binding signal,[1],"11.6 upbm affinity estimate (log intensity, higher = more binding, comparable within an allelic series)"
same,binding signal,[2],"12.5 upbm affinity estimate (log intensity, higher = more binding, comparable within an allelic series)"
same,binding signal,[5],"11.1 upbm affinity estimate (log intensity, higher = more binding, comparable within an allelic series)"
TAATGGGA,binding signal,[1],"11.5 upbm affinity estimate (log intensity, higher = more binding, comparable within an allelic series)"
same,binding signal,[2],"12.4 upbm affinity estimate (log intensity, higher = more binding, comparable within an allelic series)"
same,binding signal,[5],"11.3 upbm affinity estimate (log intensity, higher = more binding, comparable within an allelic series)"
AACGATTA,binding signal,[1],"11.2 upbm affinity estimate (log intensity, higher = more binding, comparable within an allelic series)"
same,binding signal,[2],"12.3 upbm affinity estimate (log intensity, higher = more binding, comparable within an allelic series)"
same,binding signal,[5],"11.3 upbm affinity estimate (log intensity, higher = more binding, comparable within an allelic series)"
GGCCATTA,binding signal,[1],"11.6 upbm affinity estimate (log intensity, higher = more binding, comparable within an allelic series)"
same,binding signal,[2],"12.3 upbm affinity estimate (log intensity, higher = more binding, comparable within an allelic series)"
same,binding signal,[15],"11.2 upbm affinity estimate (log intensity, higher = more binding, comparable within an allelic series)"
same,binding signal,[5],"11.4 upbm affinity estimate (log intensity, higher = more binding, comparable within an allelic series)"
same,binding signal,[29],"9.75 upbm affinity estimate (log intensity, higher = more binding, comparable within an allelic series)"
same,binding signal,[18],"8.67 upbm affinity estimate (log intensity, higher = more binding, comparable within an allelic series)"
same,binding signal,[30],"11.8 upbm affinity estimate (log intensity, higher = more binding, comparable within an allelic series)"
GCCCATTA,binding signal,[1],"12.1 upbm affinity estimate (log intensity, higher = more binding, comparable within an allelic series)"
same,binding signal,[2],"13 upbm affinity estimate (log intensity, higher = more binding, comparable within an allelic series)"
same,binding signal,[15],"11.3 upbm affinity estimate (log intensity, higher = more binding, comparable within an allelic series)"
same,binding signal,[5],"11.8 upbm affinity estimate (log intensity, higher = more binding, comparable within an allelic series)"
same,binding signal,[29],"9.82 upbm affinity estimate (log intensity, higher = more binding, comparable within an allelic series)"
same,binding signal,[21],"13.1 upbm affinity estimate (log intensity, higher = more binding, comparable within an allelic series)"
same,binding signal,[16],"12.8 upbm affinity estimate (log intensity, higher = more binding, comparable within an allelic series)"
same,binding signal,[17],"12.2 upbm affinity estimate (log intensity, higher = more binding, comparable within an allelic series)"
same,binding signal,[18],"8.75 upbm affinity estimate (log intensity, higher = more binding, comparable within an allelic series)"
same,binding signal,[19],"12.5 upbm affinity estimate (log intensity, higher = more binding, comparable within an allelic series)"
same,binding signal,[30],"11.8 upbm affinity estimate (log intensity, higher = more binding, comparable within an allelic series)"
